PubChem BioAssay (Tox21)
Inconclusive results are not listed. Activity calls are given as the source filed them. Unless noted, the call rests on the fitted dose curve; in most records, active means well fitted curve in the direction sought with a large enough effect in the repeat runs; inconclusive means weak or mixed curves; inactive means no such curve, though single readings can be large; an effect the other way counts as inactive or inconclusive.

Legend:
[1] = A CellTox Green Cytotoxicity Assay to monitor cytotoxicity in HepG2 cells - 8 hour (AID 1224890); further: nearly all actives have a fitted effect of over 45% in size; further: potency means the concentration at half of the fitted maximal effect
Procedure, shortened: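 Real-time, homogeneous cytotoxicity readout: dead-cell DNA staining by CellTox Green in HepG2 monolayers, fluorescence measured at timed intervals up to 40 h of continuous compound exposure.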

[2] = qHTS assay to identify small molecule antagonists of the estrogen receptor alpha (ER-alpha) signaling pathway using the BG1 cell line in the presence of 0.1 nM 17-beta-estradiol - cell viability counter screen (AID 1259241); further: nearly all actives have a fitted effect of over 40% in size
Procedure, shortened: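 Estradiol-stimulated (0.1 nM) VM7Luc4E2 cells exposed to compounds 22 hr; viability measured by fluorescence of cleaved CellTiter-Fluor substrate after 30 min.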

[3] = qHTS assay to identify small molecule antagonists of the androgen receptor (AR) signaling pathway using the MDA cell line in the presence of 0.5 nM R1881 - cell viability counter screen (AID 1259242); further: nearly all actives have a fitted effect of over 45% in size
Procedure, shortened: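 Cytotoxicity toward MDA-kb2 cells is measured by CellTiter-Fluor live-cell protease fluorescence after 16 hr compound exposure at 37C in the presence of 0.5 nM R1881 stimulator.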

[4] = biological target: Estrogen receptor (Homo sapiens) (UniProt P03372); assay: qHTS assay to identify small molecule antagonists of the estrogen receptor alpha (ER-alpha) signaling pathway using the BG1 cell line in the presence of 0.1 nM 17-beta-estradiol (AID 1259244); further: nearly all actives have a fitted effect of over 50% in size
Chain of Estrogen receptor (Homo sapiens) (P03372 whole entry, looked up): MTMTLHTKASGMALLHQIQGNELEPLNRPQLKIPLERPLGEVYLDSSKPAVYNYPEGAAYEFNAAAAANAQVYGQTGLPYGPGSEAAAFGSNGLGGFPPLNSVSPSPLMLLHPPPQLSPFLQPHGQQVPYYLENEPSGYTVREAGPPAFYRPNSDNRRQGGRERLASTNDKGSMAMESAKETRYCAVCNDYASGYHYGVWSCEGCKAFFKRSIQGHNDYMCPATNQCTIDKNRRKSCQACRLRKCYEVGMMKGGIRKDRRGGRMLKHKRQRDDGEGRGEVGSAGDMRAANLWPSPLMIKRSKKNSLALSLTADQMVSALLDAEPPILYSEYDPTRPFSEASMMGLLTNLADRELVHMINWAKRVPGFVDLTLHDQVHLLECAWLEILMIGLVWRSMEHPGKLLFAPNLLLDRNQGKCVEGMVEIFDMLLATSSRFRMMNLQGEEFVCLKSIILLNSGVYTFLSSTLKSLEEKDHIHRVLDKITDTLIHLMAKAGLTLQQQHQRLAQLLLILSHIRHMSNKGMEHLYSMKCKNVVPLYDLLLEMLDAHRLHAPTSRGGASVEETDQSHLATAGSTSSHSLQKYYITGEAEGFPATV
Procedure, shortened: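 After 5 days in hormone-depleted medium (charcoal-stripped serum, no phenol red), VM7Luc4E2 cells were seeded, incubated 24 h, then co-treated with compound and 0.1 nM (final) estradiol for 22 h before luminescence detection.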

[5] = qHTS assay to identify small molecule phospholipidosis (PLD) inducers (AID 1259344; active means well fitted curve in the direction sought with a large enough effect; an effect the other way counts as inactive or inconclusive)
Procedure, shortened: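 HepG2 cells, 900/well, treated with compound plus LipidTOX Red for 24 h at 37 C; amiodarone positive and DMSO negative controls. Fixed with paraformaldehyde/Hoechst, then high-content imaging scored LipidTOX pit count and integrated intensity per well and per cell.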

[6] = qHTS assay to identify small molecule HDAC inhibitors (AID 1259364); further: nearly all actives have a fitted effect of over 45% in size; further: potency means the concentration at half of the fitted maximal effect; on activity change, negative = inhibition: top concentration of the series differs between compounds
Procedure, shortened: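 Homogeneous cell-based luminescent assay of endogenous class I/II HDAC activity; HCT-116 cells, 2 h compound exposure, 30 min HDAC-Glo development at RT.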

[7] = qHTS assay to identify small molecule HDAC inhibitors - cell viability counter screen (AID 1259365); further: series mostly up to about 92 µM; nearly all actives have a fitted effect of over 50% in size
Procedure, shortened: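 After overnight seeding at 1,500 cells per well, wild-type HCT-116 cultures took up compounds in DMSO for 2hr at 37 C. Viable cell content came from luminescence with CellTiter-Glo.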

[8] = qHTS assay to identify small molecule agonists of the sonic hedgehog signaling (Shh) pathway - cell viability counter screen (AID 1259366); further: nearly all actives have a fitted effect of over 50% in size
Procedure, shortened: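 Same-well cytotoxicity read. Gli1-Luc reporter 3T3 cells; compounds 24hr, 37C/5% CO2; CellTiter-Fluor fluorescence.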

[9] = qHTS assay to identify small molecule antagonists of the sonic hedgehog signaling (Shh) pathway - cell viability counter screen (AID 1259367); further: nearly all actives have a fitted effect of over 55% in size
Procedure, shortened: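 NIH/3T3-derived Gli1-Luc reporter cells, 2,000/well, plated 4 hr before compound addition, then stimulated with conditioned medium for 24 hr at 37C. Viability measured in the same wells by CellTiter-Fluor fluorescence, reagent added at 23 hr for 1 hr.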

[10] = qHTS assay to identify small molecule agonists of the sonic hedgehog signaling (Shh) pathway (AID 1259368; calls by dose curve;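 further: NIH/3T3-derived 3T3Gli1-Luc cells carrying a stable Gli1-driven firefly luciferase reporter; series mostly up to about 92 µM; nearly all actives have a fitted effect of over 15% in size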)
Procedure, shortened: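 Steps: seed 3T3 Gli1-Luc cells, incubate 4 hr at 37 C, pin-transfer compounds in DMSO alongside a positive control, incubate 24 hr, add luciferase detection reagent, wait 30 min at room temperature, read luminescence.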

[11] = qHTS assay to identify small molecule antagonists of the sonic hedgehog signaling (Shh) pathway (AID 1259369; calls by dose curve; further: nearly all actives have a fitted effect of over 45% in size)
Procedure, shortened: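 Inhibition of Shh signalling is measured as reduced Gli1-response-element firefly luciferase output in an NIH/3T3-derived stable reporter clone stimulated with conditioned medium for 24hr.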

[12] = biological target: Estrogen receptor beta (Homo sapiens) (UniProt Q92731); assay: qHTS assay to identify small molecule agonists of the estrogen receptor beta (ER-beta) signaling pathway (AID 1259377; active means well fitted activation curve with a large enough effect in the signal ratio in the repeat runs, not every such curve was filed as active; the % refers to the signal ratio)
Chain of Estrogen receptor beta (Homo sapiens) (Q92731 whole entry, looked up): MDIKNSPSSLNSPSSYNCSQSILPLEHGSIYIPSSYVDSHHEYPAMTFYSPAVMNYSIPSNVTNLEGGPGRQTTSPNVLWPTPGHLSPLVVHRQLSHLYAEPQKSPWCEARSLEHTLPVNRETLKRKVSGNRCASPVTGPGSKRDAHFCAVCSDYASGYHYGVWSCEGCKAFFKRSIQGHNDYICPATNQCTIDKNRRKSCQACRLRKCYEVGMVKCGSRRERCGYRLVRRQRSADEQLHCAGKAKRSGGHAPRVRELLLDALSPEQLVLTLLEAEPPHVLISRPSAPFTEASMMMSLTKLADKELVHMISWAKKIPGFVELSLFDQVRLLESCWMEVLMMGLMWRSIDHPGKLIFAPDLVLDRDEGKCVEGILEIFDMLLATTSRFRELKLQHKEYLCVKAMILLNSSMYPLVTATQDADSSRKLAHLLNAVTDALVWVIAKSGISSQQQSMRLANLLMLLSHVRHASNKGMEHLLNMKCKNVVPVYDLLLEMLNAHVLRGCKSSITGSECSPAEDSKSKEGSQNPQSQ
Procedure, shortened: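 Read-out: beta-lactamase FRET fluorescence. Cell line: ER-beta-UAS-bla HEK293T in 2% charcoal-stripped FBS. Exposure: 16 hr at 37C. Substrate step: 2 h at room temperature.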

[13] = biological target: Estrogen receptor beta (Homo sapiens) (UniProt Q92731); assay: qHTS assay to identify small molecule antagonists of the estrogen receptor beta (ER-beta) signaling pathway (AID 1259378; active means well fitted inhibition curve with a large enough effect in the signal ratio in the repeat runs, not every such curve was filed as active; the % refers to the signal ratio)
Procedure, shortened: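 ER-beta-UAS-bla HEK293T cells in 2% charcoal-stripped FBS medium treated with compound plus 1nM final 17-beta-estradiol for 16 hr at 37C. Beta-lactamase reporter read by FRET substrate fluorescence after 2 hours at room temperature.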

[14] = qHTS assay to identify small molecule agonists of the androgen receptor (AR) signaling pathway in the presence of an antagonist - cell viability counter screen (AID 1259379);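 further: MDA-kb2 human breast cancer cells carrying an MMTV luciferase reporter; series mostly up to about 92 µM; nearly all actives have a fitted effect of over 25% in size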
Procedure, shortened: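 Fluorescence from CellTiter-Fluor, added after 15 hr and read 1 hr later, gave cell viability. Cells were MDA-kb2 exposed to compounds (15 concentrations) in the presence of 3.0uM nilutamide at 37C, 0% CO2.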

[15] = qHTS assay to identify small molecule agonists of the estrogen receptor beta (ER-beta) signaling pathway - cell viability counter screen (AID 1259380); further: nearly all actives have a fitted effect of over 30% in size
Procedure, shortened: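 Same-well viability counter screen. Cells: ER-beta-UAS-bla HEK293T, plated 6 hr before compound, in 2% charcoal-stripped FBS. Compound exposure 16 hr, 37C; viability by CellTiter-Glo luminescence after 30 min at room temperature.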

[16] = biological target: Estrogen receptor (Homo sapiens) (UniProt P03372); assay: qHTS assay to identify small molecule agonists of the estrogen receptor alpha (ER-alpha) signaling pathway in the presence of an antagonist (AID 1259383; calls by dose curve; further: top concentration of the series differs between compounds; nearly all actives have a fitted effect of over 15% in size)
Procedure, shortened: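 Cells are hormone-deprived for 5 days (charcoal-stripped FBS, no phenol red), plated for 24hr, spiked with 10.0nM ICI-182,780, then dosed at 15 concentrations. After 22hr at 37C, ONE-Glo luminescence reports ERE-luciferase activity.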

[17] = qHTS assay to identify small molecule antagonists of the estrogen receptor beta (ER-beta) signaling pathway - cell viability counter screen (AID 1259382); further: series mostly up to about 92 µM; nearly all actives have a fitted effect of over 55% in size
Procedure, shortened: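 Following a 6 hr plating period, HEK293T cells carrying a UAS-driven beta-lactamase reporter under ER-beta control received compounds and 1nM E2 (final). After 16 hr at 37C and 2 hr substrate loading, CellTiter-Glo luminescence indicated viability.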

[18] = qHTS assay to identify small molecule agonists or antagonists of the thyroid stimulating hormone receptor (TSHR) signaling pathway - wild type cell line counter screen (AID 1259384; calls by dose curve)
Procedure, shortened: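 Wild-type Hek293 cells, 800/well, 18 h at 37C, then compound with Ro20-1724 for 30 min RT. cAMP by HTRF (cAMP-d2/anti-cAMP cryptate), 1 h RT, fluorescence read. 15 concentrations, triplicates.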

[19] = biological target: Androgen receptor (Homo sapiens) (UniProt P10275); assay: qHTS assay to identify small molecule antagonists of the androgen receptor (AR) signaling pathway using the MDA cell line in the presence of 0.5 nM R1881 (AID 1259243); further: nearly all actives have a fitted effect of over 50% in size
Chain of Androgen receptor (Homo sapiens) (P10275 whole entry, looked up): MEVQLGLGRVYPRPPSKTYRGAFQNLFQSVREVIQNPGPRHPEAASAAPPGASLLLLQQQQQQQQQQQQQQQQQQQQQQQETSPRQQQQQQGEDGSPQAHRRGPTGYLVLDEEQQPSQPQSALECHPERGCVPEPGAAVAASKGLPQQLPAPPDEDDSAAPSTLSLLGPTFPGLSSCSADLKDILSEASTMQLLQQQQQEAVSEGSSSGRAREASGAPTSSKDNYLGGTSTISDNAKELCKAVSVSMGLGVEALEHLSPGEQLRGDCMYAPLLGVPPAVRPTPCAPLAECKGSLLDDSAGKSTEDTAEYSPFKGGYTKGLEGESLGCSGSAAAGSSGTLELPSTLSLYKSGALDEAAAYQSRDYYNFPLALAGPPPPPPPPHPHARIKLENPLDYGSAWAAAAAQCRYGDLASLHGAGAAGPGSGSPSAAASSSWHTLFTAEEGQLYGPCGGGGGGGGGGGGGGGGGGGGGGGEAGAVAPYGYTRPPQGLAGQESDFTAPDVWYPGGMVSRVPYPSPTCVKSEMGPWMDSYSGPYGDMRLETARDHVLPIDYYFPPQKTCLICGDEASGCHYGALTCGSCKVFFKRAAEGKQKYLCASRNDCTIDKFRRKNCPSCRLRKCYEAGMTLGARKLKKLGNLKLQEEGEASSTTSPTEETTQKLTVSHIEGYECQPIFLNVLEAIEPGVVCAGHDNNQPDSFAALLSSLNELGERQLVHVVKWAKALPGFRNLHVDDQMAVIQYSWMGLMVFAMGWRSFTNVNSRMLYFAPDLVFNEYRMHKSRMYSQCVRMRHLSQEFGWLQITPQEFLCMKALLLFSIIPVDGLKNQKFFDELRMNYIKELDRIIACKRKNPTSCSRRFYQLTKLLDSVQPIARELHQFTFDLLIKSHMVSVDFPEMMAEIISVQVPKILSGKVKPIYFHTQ
Procedure, shortened: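 Steps: seed MDA-kb2 cells, incubate 5 hr at 37C; pin-transfer compounds in DMSO; add R1881 to 0.5 nM final; incubate 16 hr; add ONE-Glo, wait 30 min at room temperature; read luminescence.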

[20] = biological target: Androgen receptor (Homo sapiens) (UniProt P10275); assay: qHTS assay to identify small molecule agonists of the androgen receptor (AR) signaling pathway in the presence of an antagonist (AID 1259381; calls by dose curve; further: nearly all actives have a fitted effect of over 15% in size)
Procedure, shortened: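 Cells are MDA-kb2 (human breast carcinoma, MMTV-luc, AR/GR responsive). Nilutamide is present at 3.0uM final throughout; compounds are added at 15 concentrations and incubated 16hr at 37C before ONE-Glo luminescence detection.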
On the % scale 0 is the no-effect control and ±100 the full control effect.

NC(CSCC(=O)O)C(=O)O (stereo not drawn)
inactive: Potency [1] | outcome [2] | Potency [3] | outcome [4] | Potency [5] | Potency [6] | outcome [7] | Potency [8] | Potency [9] | outcome [10] | Potency [11] | outcome [12] | outcome [13] | Potency [14] | Potency [15] | Potency [16]

NCCCNCCSP(=O)(O)O
inactive: cytotoxicity increase [1] 0.329% [at 6.97 µM] | activity change, negative = cytotoxicity [2] -0.971% [at 8.39 µM] | viability change, negative = cytotoxic [3] 0.214% [at 8.39 µM] | activity change, negative = inhibition [4] 3.05% [at 8.39 µM] | Potency [5] | activity change, negative = inhibition [6] -1.97% [at 8.39 µM] | activity change, negative = cytotoxicity [7] 0.673% [at 8.39 µM] | viability change, negative = cytotoxic [8] -2.35% [at 8.39 µM] | viability change, negative = cytotoxic [9] 5.98% [at 8.39 µM] | activity change [10] -0.244% [at 8.39 µM] | activity change, negative = inhibition [11] 21.5% [at 8.39 µM] | activation [12] -1.24% [at 8.39 µM] | activity, negative = inhibition [13] 13.1% [at 8.39 µM] | activity change, negative = cytotoxicity [14] 9.45% [at 8.39 µM] | activity change, negative = cytotoxicity [15] 0.895% [at 8.39 µM] | activity change, negative = cytotoxicity [17] 1.8% [at 8.39 µM] | activation [16] -0.349% [at 8.39 µM]

Cn1cc(S(C)=O)c(=O)c2ccc(F)cc21 (stereo not drawn)
inactive: Potency [1] | outcome [2] | Potency [3] | outcome [4] | Potency [5] | Potency [6] | outcome [7] | Potency [8] | Potency [9] | outcome [10] | Potency [11] | Potency [14] | Potency [15] | Potency [17] | Potency [16] | outcome [18]

CC(NC(CCc1ccccc1)C(=O)O)C(=O)N1C(=O)N(C)CC1C(=O)O (stereo not drawn)
inactive: Potency [1] | outcome [2] | Potency [3] | Potency [19] | Potency [6] | outcome [7] | Potency [8] | Potency [9] | outcome [10] | Potency [11] | outcome [12] | outcome [13] | Potency [14] | Potency [15] | Potency [20] | Potency [17] | outcome [18]

CN(C)CCCSc1ccccc1NC(=O)/C=C/c1ccccc1
active: Potency [1] 19 µM | Potency [6] 8.41 µM
inactive: outcome [2] | Potency [3] | outcome [4] | Potency [5] | outcome [7] | Potency [8] | Potency [9] | outcome [10] | Potency [11] | Potency [14] | Potency [15] | Potency [17] | Potency [16] | outcome [18]

COc1cc(C(=O)N2CCCCCCC2)cc(OC)c1OC
inactive: Potency [1] | outcome [2] | Potency [3] | outcome [4] | Potency [5] | Potency [6] | outcome [7] | Potency [8] | Potency [9] | Potency [11] | outcome [12] | outcome [13] | Potency [14] | Potency [15] | Potency [16]

N[C@@H](C(=O)N[C@@H]1C(=O)N2C(C(=O)O)=C(Cl)CS[C@H]12)c1ccccc1
inactive: cytotoxicity increase [1] -13.7% [at 6.97 µM] | activity change, negative = cytotoxicity [2] 0.43% [at 8.39 µM] | viability change, negative = cytotoxic [3] 4.33% [at 8.39 µM] | activity change, negative = inhibition [4] 7.81% [at 8.39 µM] | Potency [5] | activity change, negative = inhibition [6] 5.64% [at 8.39 µM] | activity change, negative = cytotoxicity [7] -0.59% [at 8.39 µM] | viability change, negative = cytotoxic [8] 1.34% [at 8.39 µM] | viability change, negative = cytotoxic [9] 3.69% [at 8.39 µM] | activity change [10] -0.56% [at 8.39 µM] | activity change, negative = inhibition [11] -3.06% [at 8.39 µM] | activity change, negative = cytotoxicity [14] -6.11% [at 8.39 µM] | activity change, negative = cytotoxicity [15] 2.28% [at 8.39 µM] | activity change, negative = cytotoxicity [17] 5.71% [at 8.39 µM] | activation [16] 0.817% [at 8.39 µM] | cAMP activity change [18] -1.5% [at 8.39 µM]
